From PubChem
A selection: hits, their analogues and other compounds. The true share with any hit is near 3.1%.
IL-2 act: activates IL-2 in a cell-based reporter assay; 360,000 compounds, 0.065% hits; IL-2 activation reporter assay, cell-based qHTS; stimulated with anti-CD3/CD4/CD28 beads; in transgenic mouse T cells; AID 652025; activation, % (series mostly up to about 46 µM); in the data active = activation above about 50%; inconclusive = mostly about 30% to 49%; also: 0% is about no effect
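Unstimulated transgenic mouse T cells; 60-min compound exposure; bead-based TCR/CD4/CD28 stimulation; 18 h culture, 37 degrees C; dual fluorescence (EGFP, DsRed) plate cytometry.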
Nrf2 ARE act: Nrf2 pathway activation. Potency, µM (titrated, usually from 46.1 µM), inactives show top-dose activation, hits mostly activators. 410,000 compounds, 0.31% hits. AREc32 ARE-luciferase reporter (MCF7-derived line), luminescence, 24 h. AID 624171; also: potency is read from the fitted curve at half-maximal effect; % of control where 0% means no effect; nearly all actives have a fitted effect of over 65% in size
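Luciferase luminescence (Steady-Glo, 30 min at room temperature) served as the read-out of ARE activation in AREc32 cells treated with compounds for 24 hr at 37 deg C.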
ELG1 repair inh: inhibitors of ELG1-dependent DNA repair in HEK293T cells | HEK293T ELG1-luciferase reporter, luminescence, 16 h; DNA damage induced by 5-fluorouridine | Potency, µM (top dose mostly 46.1 µM), for the others: at the highest dose activity change, negative = inhibition, usual class: inhibitors | 330,000 compounds, 2.3% hits | AID 504467; also: potency is read from the fitted curve at half-maximal effect; % is scaled to controls: 0 for no effect and ±100 for the full control effect; nearly all actives have a fitted effect of over 55% in size
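5-Fluorouridine DNA damage + compound/DMSO, 2,000 cells/well, 16 h, 37 °C/5% CO2. ONE-Glo, 30 min RT, luminescence. Readout = decrease in reporter signal.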
BRCA1 expr act: BRCA1 expression activation; MCF7-BRCA1-FFLuc reporter, luminescence, 48 h; response scale: scaled: vehicle 0%, 10 µM genistein 100%; Potency, µM (top dose mostly 46.1 µM), without a hit: at the top dose activation, hits mostly activators; 380,000 compounds, 1.1% hits; AID 624202; also: potency is read from the fitted curve at half-maximal effect; nearly all actives have a fitted effect of over 80% in size
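48 h compound treatment of MCF7-BRCA1-FFLuc cells (phenol-red free MEM, 37 °C), then 15 min with luciferase substrate and luminescence imaging.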
Numbers without * were called inactive; ? = inconclusive; nt = no result shown; [ ] = dose if it differs, or a comment. Unless noted, calls follow the shape of the dose curve; as a rule, active = well fitted curve in the direction sought with a large enough effect; inconclusive = small, poorly fitted or top-dose-only effect, or another doubt; inactive = no such curve, though single readings can be large; an effect the other way counts as inactive or inconclusive.

SMILES | IL-2 act | Nrf2 ARE act | ELG1 repair inh | BRCA1 expr act
CCSc1ncc(Cl)c(C(=O)Nc2sc3c(c2C(=O)OC)CCCC3)n1 | nt | nt | nt | -12%
OC[C@H]1O[C@@H](c2nc(-c3ccc(CN4CCOCC4)cc3)no2)[C@H](O)[C@@H](O)[C@H]1O | 0 | 0%[9.22 µM] | nt | 0%
CN(Cc1ccc(OC(F)F)cc1)C(=O)/C=C/c1ccc(S(=O)(=O)N2CCOCC2)cc1 | -1 | 2% | 16µM* | 3%
Cc1ccc2nc(-c3cccc(SC4CCCCC4)c3)c(NCc3ccccc3)n2c1 | -4 | -4% | 26µM* | -36%
Cc1ccc(C)c(OCc2nc3ccccc3[nH]2)c1 | 0 | 2% | ? | 3.2µM*
COc1ccccc1C(=O)Nn1cnc2ccccc2c1=O | -1 | 2% | ? | 10µM*
O=C1C(Cl)=C(NCCc2ccccc2)C(=O)N1CCc1ccccc1 | 5 | 3% | ? | 7.9µM*
Cc1cc(C)cc(NS(=O)(=O)c2cccs2)c1 | -3 | 0% | -5% | -15%
CCN(CC)S(=O)(=O)c1ccc2[nH]cc(C(=O)NCCC3=CCCCC3)c(=O)c2c1 | -1 | 3% | 13µM* | -81%
Cc1ccc(C)c(NC(=O)c2cc(S(=O)(=O)N3CCCCCC3)ccc2F)c1 | nt | 0% | nt | nt
C=CCN(c1ccccc1)S(=O)(=O)c1cccc(C(=O)Nc2nc3ccccc3[nH]2)c1 | -1 | 5% | 23µM* | -59%
CCc1ccc(NC(=O)CSC2=Nc3ccccc3C3=NC(CCC(=O)NCc4cccs4)C(=O)N23)cc1 (centres undefined) | nt | 3% | nt | nt
COC(=O)c1ccc(-n2c(/C=C\c3cccc(Br)c3)nc3ccccc3c2=O)cc1 | nt | 0% | nt | nt
Cc1ccc(NC2(c3ccccc3)C(=O)c3ccccc3C2=O)cc1F | nt | 0% | nt | nt
COC(=O)c1cc2occc2n1CC(=O)Nc1ccc(N(C)C)cc1 | nt | 12% | nt | nt
Cn1c(-c2c(N)n(CCCc3ccccc3)c3nc4ccccc4nc23)nc2ccccc21 | 1 | 2% | ? | -102%
O=c1cc(NCc2ccco2)c2ccccc2o1 | 0 | 13µM* | -6% | 10%
Brc1cccc(-c2nc3c4ccccc4ccn3c2Cc2ccsc2)c1 | 0 | 11µM* | nt | -33%
O=C(Cn1nc(-c2ccccc2)c2cnc3ccccc3c21)Nc1ccccc1 | nt | 0% | nt | nt
Cc1nn(-c2ccccc2)c(Cl)c1/C=N/NC(=O)c1cccc(S(=O)(=O)N2CCCC2)c1 | 1 | 0% | 13µM* | -22%
O=C(NCc1cccs1)c1ccc(N2CCCCC2)nc1 | 1 | 2% | nt | 7.9µM*
COCCNC(=O)c1ccc(N2CC3CC(C2)c2cccc(=O)n2C3)c(NC(=O)c2ccc(C(C)(C)C)cc2)c1 (centres undefined) | 0 | 0% | nt | -9%
O=C(Nc1nnc(SCc2cc(=O)n3cc(Cl)ccc3n2)s1)c1cccc(F)c1 | nt | 6% | nt | nt
CC1CCN(C(=O)COC(=O)c2c[nH]c3ccccc23)CC1 | -1 | 1% | ? | 7.1µM*
O=C(Nc1ccc(S(=O)(=O)N2CCOCC2)cc1)c1ccc(S(=O)(=O)N2CCOCC2)cc1 | 0 | 0% | 0% | -12%
SMILES | IL-2 act | Nrf2 ARE act | ELG1 repair inh | BRCA1 expr act
CCCCCn1c(CCCNC(=O)c2ccccc2)nc2ccccc21 | nt | 4% | nt | -27%
COc1cc(C(=O)OCC(=O)NCc2ccc(F)cc2)cc(NC(=O)c2cccs2)c1OC | -5 | -1% | 21µM* | -18%
Cc1ccc(NC(=O)c2nc[nH]c2C(=O)NCCCNC(=O)c2[nH]cnc2C(=O)Nc2ccc(C)cc2)cc1 | 0 | 0% | 5.2µM* | 9%
Nc1c(C(=O)N2CCCC2)sc2nc(-c3ccccc3)ccc12 | 1 | 4% | ? | 5.6µM*
Cc1ccc(NC(=O)CCNC(=O)c2ccc(Br)cc2)cc1S(=O)(=O)N1CCOCC1 | -4 | 0% | ? | -23%
COc1ccc(-n2nc(C(=O)c3cccs3)cc(-c3nc4ccccc4[nH]3)c2=N)cc1 | -1 | 0% | ? | -76%
Cc1cccc(-c2noc(C3CCCCC3)n2)c1 | -2 | 1% | nt | 4.5µM*
CC1=C(C(=O)OCC2CCCCC2)C(c2ccc(Cl)cc2)CC(=O)N1 (centres undefined) | nt | 3% | nt | -19%
